# Test system: Sam68 (KHDRBS1)
# Assay: Sam68 small-molecule binders, primary screen, biochemical, small-molecule microarray, 635 nm fluorescence (AID 1125);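 note: score merges 667 nm channel intensity with signal to noise over triplicate slides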
# Conditions: small-molecule microarray binding, higher = more signal
row,SMILES,composite z-score
1,O=C1C2C=CC(C(O)c3cc(C(F)(F)F)cc(C(F)(F)F)c3)N(Nc3ccc([N+](=O)[O-])cc3)C2C(=O)N1c1ccccc1 (configuration not stated),1.33
2,COCCOC(=O)N1C(=O)[C@@]2(c3cc(C#CC4(O)CCCCCC4)ccc31)[C@H](C(=O)N1CCCCCCC1)[C@H]1C(=O)O[C@H](c3ccccc3)[C@H](c3ccccc3)N1[C@@H]2c1ccc(OCCO)cc1,1.29
3,CC(C)CNC(=O)[C@@H]1c2ccccc2C(=O)N(Cc2cc(F)cc(C(F)(F)F)c2)[C@H]1c1ccc(CO)cc1,0.603
4,CCOC(=O)[C@H]1C/C=C/C[C@H](C(=O)OCC)C(=O)O[C@H]2[C@@H](OC)O[C@H](CO)[C@@H](OC(=O)CCc3ccccc3)[C@@H]2OC1=O,-0.378
5,C=CC[C@@]1(C(=O)O)N=C(c2ccc(OCCCO)cc2)O[C@@H]1c1ccccc1,0.732
6,CCOC(=O)[C@@H]1[C@@H]2C(=O)N(CC)C(=O)[C@@H]2C[C@@H]1Sc1ccccc1,1.25
7,CC(C)CN1C(=O)[C@@]2(c3ccc([N+](=O)[O-])cc3)CC(=O)N(CC34CC5CC(CC(C5)C3)C4)[C@@H]2c2ccc(CO)cc21,-0.772
8,C=CC[C@@]1(C(=O)N2CCCCC2)N=C(c2ccc(OCCCO)cc2)O[C@@H]1c1ccccc1,1.29
9,C=CCOC(=O)[C@H]1[C@@H]2C(=O)O[C@@H](c3ccccc3)[C@@H](c3ccccc3)N2[C@@H](c2ccc(OCCOC(=O)[C@H]3C[C@H]4C(=O)N[C@@H](Cc5ccccc5)C(=O)N4[C@H]3c3ccc(O)cc3)cc2)[C@]12C(=O)Nc1ccc(I)cc12,1.3
10,C=CC[C@@]12N=C(c3ccc(OCCCO)cc3)O[C@@H]1c1ccccc1N(CCS(=O)(=O)c1ccccc1)C2=O,1.31
11,CC(C)N1CC=CC23O[C@@H]4C=CCCOC(=O)C4[C@H]2C(=O)N(CCO)[C@@H]3C1=O (some centres not stated),-0.354
12,CCOC(=O)C[C@H]1[C@H](OC(=O)c2ccc(-c3ccccc3)cc2)[C@@H](NC(=O)C2CCCCC2)c2cc(OCCCO)ccc2N1C(=O)c1ccccc1,0.957
13,C=CCN1Cc2ccccc2C[C@@]2(N=C(c3ccc(OCCCO)cc3)O[C@H]2c2ccccc2)C1=O,1.3
14,O=C1O[C@H](c2ccccc2)[C@H](c2ccccc2)N2[C@H]1[C@@H](C(=O)O)[C@]1(C(=O)Nc3ccccc31)[C@H]2c1ccc(O)cc1,-0.43
15,CN(C)CCCNC(=O)[C@@]1(C)c2ccccc2C(=O)N(Cc2cc(C(F)(F)F)cc(C(F)(F)F)c2)[C@H]1c1ccc(CO)cc1,-0.546
16,CCOC(=O)C[C@H]1[C@H](OC(=O)c2ccc(C(=O)c3ccccc3)cc2)[C@@H](NC(=O)c2ccc3ccccc3c2)c2cc(OCCCO)ccc2N1C(=O)c1ccccc1,1.32
17,Cc1c(NC(=O)/C(C#N)=C/C=C/c2ccccc2[N+](=O)[O-])c(=O)n(-c2ccccc2)n1C,0.708
18,C=CC[C@]12N=C(c3ccc(OCCCO)cc3)O[C@H]1c1ccccc1N(C)C2=O,1.21
19,CC(C)CCC[C@@H](C)[C@H]1CC[C@@]2(C)C3=C(CC[C@]12C)[C@@]1(C)CC[C@H](OC(=O)c2ccc(Br)cc2)C(C)(C)C1CC3 (some centres not stated),0.28
20,Cc1ccc(F)cc1S(=O)(=O)N[C@@H]1CCN(Cc2ccc(Oc3ccccc3)cc2)C1,-0.68
21,COC(=O)[C@H](Cc1ccccc1)N1CC(/C=C/C2CC2)=C[C@@H]1[C@@H](O)Cc1ccccc1,1.34
22,CCN(CC)c1ccc(N2CC=CC34O[C@@H]5/C=C\CCC(C)OC(=O)C5[C@H]3C(=O)N(CCO)[C@@H]4C2=O)cc1 (some centres not stated),0.153
23,Cc1ccc(S[C@]2(C(=O)NC3CC3)CC(=O)N(Cc3ccccc3Cl)[C@@H]2c2ccc(CO)cc2I)cc1,1.13
24,C[C@]1(C(=O)NCCN2CCOCC2)c2ccccc2C(=O)N(Cc2ccc(OC(F)(F)F)cc2)[C@H]1c1ccc(CO)cc1,0.217
25,C[C@H]1C2=C3C(CC[C@H]4C(OCc5ccc(F)cc5C(F)(F)F)OC[C@](C)([C@@H]34)N(C(=O)OC(C)(C)C)C2)C2COC(=O)OCC21 (some centres not stated),1.31
26,COCCOC(=O)N1C(=O)[C@@]2(c3cc(C#CCNC(N)=O)ccc31)[C@H](C(=O)N1CCCCCCC1)[C@H]1C(=O)O[C@H](c3ccccc3)[C@H](c3ccccc3)N1[C@@H]2c1ccc(O)cc1,1.11
27,Cc1ccc(C(C)CC(O)C2C=CC3C(=O)N(c4ccccc4)C(=O)C3N2Nc2ccc(C(C)C)cc2)o1 (configuration not stated),1.28
